Laboratory results from PubChem BioAssay (NCI).
Values joined by “and” are separate entries in the source; they are usually repeats but may differ in a detail not shown here. Identical values can stand only once. Compounds without any hit were thinned out: in the full panel of roughly 83,000, 20% have a hit.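 The endpoint reported here, percent growth, reads 100 for growth as untreated, 0 for no net growth and -100 for all cells dead.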 A number with no mark means an inactive call. Active and inactive are the calls of the source. Rule for the calls: active = growth percent below 10; inactive = the rest.

Key:
Experiment in all cases: NCI-60 one-dose screen, 48 h (100 = growth as untreated, 0 = no growth, -100 = all killed)
Settings in all cases: 10 µM unless noted
T-47D breast = test system: T-47D breast
BT-549 breast = test system: BT-549 breast
MDA-MB-435 melanoma = test system: MDA-MB-435 melanoma
SW-620 colon = test system: SW-620 colon
MCF7 breast = test system: MCF7 breast
HCT-116 colon = test system: HCT-116 colon
HCC-2998 colon = test system: HCC-2998 colon
KM12 colon = test system: KM12 colon

Row | SMILES | growth (T-47D breast) | growth (BT-549 breast) | growth (MDA-MB-435 melanoma) | growth (SW-620 colon) | growth (MCF7 breast) | growth (HCT-116 colon) | growth (HCC-2998 colon) | growth (KM12 colon)
1 | CCNC(=S)n1nc(SC)c(C(=O)OCC)c1N | 86.4% | 95.3% | 104% | 102% | 92% | 96.1% | 116% | 97.5%
2 | COc1cc(CNC(=O)CCCC/C=C/C(C)C)ccc1OCc1cn(-c2ccc([N+](=O)[O-])cc2)nn1 | 64% | 80.4% | 99.7% | 99.8% | 83.4% | 77.2% | 108% | 90%
3 | Cn1cc(-c2nc3c(F)cc4[nH]ncc4c3c3c2CCCC3)c(C(F)F)n1 | 50.8% | 31.1% | 27.1% | 56.3% | 46.5% | 39.7% | 90.6% | 23.2%
4 | CON1CCC[C@]2(C)[C@H]3CC[C@@H]4[C@H]5[C@@H](O)C(C)(C)CC[C@]5(CO)CC[C@@]4(C)[C@]3(C)CC[C@H]2C1(C)C | 79.8% | 115% | 94.5% | 98.4% | 98.5% | 88.6% | 103% | 105%
5 | O=C(O)C1C2CCC1C(O)C2 (centres undefined) | 92.3% and 97.4% | 98.2% and 97.1% | 106% | 107% and 113% | 92% and 97.8% | 100% and 101% | 99.9% and 101% | 107% and 98.7%
6 | CCOC(=O)CCCn1c(-c2ccccc2)cc(-c2ccccc2)c(C#N)c1=O | 93.6% | 93.9% | 50% | 88.3% | 89.6% | 75.5% | 98.2% | 83.4%
7 | Cc1ccc(NC(=O)N/C(N)=N/c2nc(=O)c3ccccc3s2)cc1 | 109% | 86.4% | 87.5% | 92.7% | 84.9% | 94.1% | 102% | 103%
8 | COc1ccc(-c2cc(-c3cccc(Cl)c3)c(C#N)c(=O)[nH]2)c(OC)c1 | 97.8% | 85.9% | 87.1% | 96.3% | 88.7% | 96.9% | 106% | 102%
9 | Cc1c(C(=O)OCCCCOC(=O)c2c(C)n(C)c3scc[n+]23)[n+]2ccsc2n1C | 97.1% | 110% | 109% | 125% | 100% | 107% | 115% | 118%
10 | COc1ccc(N2CCN(S(=O)(=O)c3oc(-c4ccccc4)nc3C#N)CC2)cc1 | 73.1% | 77.5% | 65.2% | 7.02% (active) | 31.2% | 15.4% | 100% | 104%
11 | COc1ccc(C(=O)c2ccc(OC)c(OC)c2OC)cc1 | 44.5% and 36.2% | 71.9% and 50% | -14.6% (active) and -29.5% (active) | 15.6% and 11.8% | 25.4% and 16.5% | 30.5% and 26.3% | 57.3% and 45.6% | 29.5% and 24.7%
12 | O=C(CCl)N(O)c1ccc(/C=C/c2ccccc2)cc1 | 63.8% and 59.5% | 73.5% and 62.4% | 97.2% and 90% | 74.3% and 53.5% | 49.2% and 42.5% | 69.1% and 51.7% | 75.7% and 89.3% | 102% and 91.6%
13 | Cc1ccc(-c2nc3nc(-c4ccc(Cl)cc4)nc(N4CCCNCC4)c3o2)cc1 | -36.5% (active) | 99.4% | -81.1% (active) | -81.9% (active) | -79.4% (active) | -75.6% (active) | -78.8% (active) | -88.7% (active)
14 | OCCN1CCN(c2cc(-c3cccc(OC(F)(F)F)c3)nc3ccc(N4CCCC4)cc23)CC1 | 32.2% | 80.5% | 29.7% | 2.96% (active) | 17.5% | 15.6% | 22.9% | 23.4%
15 | CN1CCN(Cc2ccc(NC(=O)c3nc4ccc5[nH]ncc5c4c4c3CCCC4)cc2C(F)(F)F)CC1 | -69.3% (active) | -78.5% (active) | -82.6% (active) | -60% (active) | -68.5% (active) | -90.4% (active) | -80.7% (active) | -73.4% (active)
16 | N#C/C(=C\c1ccc(Br)cc1)n1nnc2c(F)cccc21 | 14.2% | 12% | -26.8% (active) | -22.1% (active) | 12.7% | -27.5% (active) | -38.4% (active) | 4.37% (active)
17 | COc1ccc(/C=C2/C(=O)N=C3N2NC(c2ccccc2)=CN3c2ccccc2)cc1 | 106% | 96% | 108% | 101% | 99.9% | 99.8% | 97.7% | 108%
18 | Brc1ccc(/C=C(/C2=NCCN2)n2ccc3ccccc32)cc1 | 53.1% | 80.3% | 58.2% | 71.8% | 30.2% | 52.9% | 48.5% | 80.4%
19 | O=C(/C=C/c1ccccc1)c1cccs1 | 97.3% and 104% | 104% and 107% | 88.9% and 85.1% | 84.6% and 98.3% | 29.1% and 21.7% | 74% and 57.3% | 97.3% and 130% | 69.6% and 70%
20 | Nc1nc(Nc2ccc(F)cc2)nn1C(=O)c1cc(Cl)ccc1Cl | 84.9% | 80% | 88.8% | 71.4% | 48.8% | 58.6% | 86.3% | 51.4%
21 | N#CC(Cc1cccc2ccccc12)c1cc2ccccc2[nH]1 (centres undefined) | 83.8% | 90.1% | 102% | 89.3% | 82.5% | 83.7% | 99.2% | 88%
22 | O=C1c2cccc3cccc(c23)C(=O)N1N1C(=O)c2cccc3c(N4CCNCC4)ccc(c23)C1=O | 93.6% | 89.8% | 99.9% | 78.7% | 29% | 58.1% | 79.4% | 82.2%
23 | O=C(Nc1ncc(Cc2cccc(C(F)(F)F)c2)s1)c1ccc2c(c1)OCCO2 | 42.5% | 35.8% | 3.47% (active) | 37% | 13.9% | 10.9% | 20.3% | 11.1%
24 | O=c1ccc2nc(-c3ccccn3)nn(-c3ccccc3)c-2c1 | -28.4% (active) | 86.6% | 90.7% | -61.8% (active) | -56% (active) | 48.7% | 98.8% | 98.4%
25 | CCCCSc1ccc2nc(-c3ccc(OCCCN=C(N)N)cc3)cn2c1 | 90.7% | 54.2% | 47.6% | 83.5% | 47% | 42.2% | 59.2% | 34.3%
26 | Cc1cccc(Cc2cnc(NC(=O)CCCOc3ccc(Cl)cc3)s2)c1 | 33.5% | 61.5% | -53.2% (active) | 25% | 20% | 16.4% | 48.9% | 21.8%
27 | N#Cc1c(-c2cccc(F)c2)cc(-c2cccnc2)[nH]c1=O | 93.4% | 98.3% | 100% | 110% | 92.4% | 103% | 112% | 103%
28 | O=C1/C(=C/c2ccccc2)CN(C(=O)C(Cl)Cl)C/C1=C\c1ccccc1 | 17.2% | -5.59% (active) | -50.2% (active) | -49% (active) | -39% (active) | -70.7% (active) | -59.6% (active) | -61.8% (active)
